Measured values published in paper PMC5540273 (PLoS ONE, 2017).

system: p38-delta; details: concentration: 1 μM, replicates: in singlicate; n = 1
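Further: KINOMEscan kinase panel screen.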

Structure (SMILES) | %Inh [%]
COc1cc(OC)cc(-c2cc3cnc(N)nc3nc2NC(=O)NC(C)(C)C)c1 | 0
CCC(=O)c1c(-c2ccccc2)c2cc(Cl)ccc2c(=O)n1Cc1cc(C(=O)NC2CC2)n(C)n1 | 35
Cc1ccc(Oc2ccc(Nc3ncnc4cc[nH]c34)cc2C)cn1 | 30
CN(C)c1cc(-c2ccc3c(N)n[nH]c3c2)nc(N)n1 [GSK2219329] | 37
O=C(NCCNc1ccnc(Nc2ccc(F)cc2)n1)Nc1ccc2c(c1)OCO2 [GSK1379882] | 37
COc1ccc(CNC(=O)NC2CCN(c3ccnc(Nc4ccc(F)cc4)n3)C2)cc1 (stereo not shown) [GSK1379706] | 38
COc1cc2nccc(Nc3ccc(OCc4ccc(NC(C)=O)cc4)cc3)c2cc1OC.Cl [GW440135] | 24
CCC(=O)c1c(-c2ccccc2)c2cc(Cl)ccc2c(=O)n1Cc1cc(S(C)(=O)=O)n(CC(F)F)n1 | 19
COC(=O)c1c(-c2ccccc2)c2cc(Br)ccc2c(=O)n1Cc1ccc(S(C)(=O)=O)cc1 | 38
CCCNC(=O)Nc1ccc(Oc2ncnc3ccn(C)c23)cc1 | 4
Fc1cccc(CSc2nnc(-c3ccc4c(c3)CCO4)o2)c1 | 28
CCC(=O)c1c(-c2ccccc2)c2cc(Cl)ccc2c(=O)n1Cc1cc(S(C)(=O)=O)n(CCC(C)(C)O)n1 | 32
Cl.NS(=O)(=O)c1cccc(Nc2cc(-c3ccc(F)cc3)n[nH]2)c1 [GW824645] | 0
